Screening data: PubChem BioAssay, several laboratories
Sampled rows, rich in hits. Any-hit rate of the full collection: about 1.3%.
CRFBP-R2 agonist – agonists of CRF-BP/CRF-R2 complex, primary screen, cell-based, HEK293, calcium dye fluorescence, uHTS | calcium dye fluorescence (FLIPR); percent of saturating CRF peptide response | actives 0.46% (n = 350,000) | AID 588473, 2011 | activation, % at 13.2 µM | CRF-binding protein / CRF receptor 2 complex (human);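 active = activation of at least 50%, plus an integration ratio under a set limit after plate pattern correction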;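 also: plate controls were neutral control wells without compound for no effect and CRF at EC100 for full effect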
RTF Ca sens act – cardiac RTF calcium sensitivity activators, primary screen, biochemical, IANBD-TnC fluorescence, EC20 calcium | activation, % at 7.2 µM | Troponin I, cardiac muscle (Homo sapiens) + Troponin T, cardiac muscle (Homo sapiens) + … | actives 0.24% (n = 340,000) | IANBD-labeled TnC RTF fluorescence at EC20 calcium; 0% EC20 calcium, 100% full calcium;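 active = activation above the mean over all tested compounds plus 3 SD, cut at about 30% in these data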;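 also: rise in fluorescence read as greater calcium sensitivity of cardiac thin filaments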
CRFR2-BP antag – antagonists of CRF-BP/CRF-R2 complex, primary screen, cell-based, HEK293, calcium dye fluorescence, uHTS | CRF-induced calcium fluorescence | AID 588475, 2011 | actives 0.59% (n = 350,000) | inhibition, % at 11.8 µM;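 active = inhibition of the ligand-induced calcium signal above about 50% at the single tested concentration, limit read from the data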
RTF Ca sens inh – cardiac RTF calcium sensitivity inhibitors, primary screen, biochemical, IANBD-TnC fluorescence, EC70 calcium; Troponin I, cardiac muscle (Homo sapiens) + Troponin T, cardiac muscle (Homo sapiens) + …; IANBD-labeled cardiac RTF, Ca2+ fluorescence; inhibition, % at 7.15 µM; actives 0.12% (n = 340,000); AID 493244, 2011;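 active = inhibition above the mean inhibition of all tested compounds plus 3 SD, cut at about 17% in these data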;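 also: assay run at fixed EC70 calcium of 1.6 mM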
Active calls of the source: *.

Results for Cc1cccc(NC(=O)CN2C(=O)NC3(CCCC3)C2=O)n1 ?
CRFBP-R2 agonist: -1; RTF Ca sens act: -1; CRFR2-BP antag: 8; RTF Ca sens inh: -6

How did O=c1/c(=C/c2ccc(O)c([N+](=O)[O-])c2)sc2nc3ccccc3n12 do in these assays?
CRFBP-R2 agonist: 23; CRFR2-BP antag: -21

What do the screens show for `Oc1ccc(O)c(Cc2nc3ccccc3s2)c1`?
CRFBP-R2 agonist: 0; RTF Ca sens act: 0; CRFR2-BP antag: 53*; RTF Ca sens inh: 6

Results for CCN(CC)c1ccc(/C=C2\C(=O)c3ccc(C(=O)O)cc3C2=O)cc1 ?
CRFBP-R2 agonist: 248*; RTF Ca sens act: 74*; CRFR2-BP antag: -243; RTF Ca sens inh: -98

How did O=C(Nc1cc(Cl)ccc1O)C1CC(c2ccccc2Cl)=NO1 (stereo not given) do in these assays?
CRFBP-R2 agonist: -2; RTF Ca sens act: 0; CRFR2-BP antag: 15; RTF Ca sens inh: 5

How did COC(=O)c1ccc(CN2CCc3ccccc32)cc1 do in these assays?
CRFBP-R2 agonist: 0; RTF Ca sens act: -9; CRFR2-BP antag: 7; RTF Ca sens inh: 2

What do the screens show for `COc1ccc(NC(=O)Nc2nnc(C(C)(C)C)s2)cc1`?
CRFBP-R2 agonist: 4; RTF Ca sens act: 1; CRFR2-BP antag: 58*; RTF Ca sens inh: 4

What do the screens show for `CC(=O)c1cc2c(cc1F)C(C)(C)CCC2(C)C`?
CRFBP-R2 agonist: -1; RTF Ca sens act: 2; CRFR2-BP antag: -17; RTF Ca sens inh: 0

How did CC(C)CNS(=O)(=O)c1ccc(Br)cc1N1CCC[C@@H]1CO do in these assays?
CRFBP-R2 agonist: -4; RTF Ca sens act: -3; CRFR2-BP antag: -1; RTF Ca sens inh: -4

What do the screens show for `Cc1nn(C)c(C(=O)N/N=C/c2cccc(Oc3ccccc3)c2)c1Br`?
CRFBP-R2 agonist: 58*; RTF Ca sens act: 0; CRFR2-BP antag: -54; RTF Ca sens inh: -8

What do the screens show for `Cc1ccc(C)c(N2CCN(S(=O)(=O)c3ccc4c(c3)C(C)(C)C(=O)N4C)CC2)c1`?
CRFBP-R2 agonist: -2; RTF Ca sens act: -1; CRFR2-BP antag: 127*; RTF Ca sens inh: 2

What do the screens show for `C#CCN1C(=O)S/C(=C\c2ccc(-c3ccc(C(=O)O)cc3C)o2)C1=O`?
CRFBP-R2 agonist: -4; RTF Ca sens act: 5; CRFR2-BP antag: -11; RTF Ca sens inh: 0

Results for NC(=O)CC(NC(=O)Cc1ccc(Cl)cc1)c1ccc(NCc2ccccc2)c([N+](=O)[O-])c1 (stereo not given) ?
CRFBP-R2 agonist: 2; RTF Ca sens act: -9; CRFR2-BP antag: -13; RTF Ca sens inh: -5

Results for O=C(OCCN1C(=O)c2cccc3c(N4CCOCC4)ccc(c23)C1=O)c1cccc(Cl)c1 ?
CRFBP-R2 agonist: 175*; CRFR2-BP antag: -169

Results for COc1ccc(C2=NN(C(=O)CCC(=O)O)C(c3ccc(OC)c(OC)c3)C2)cc1 (stereo not given) ?
CRFBP-R2 agonist: 5; RTF Ca sens act: -5; CRFR2-BP antag: 0; RTF Ca sens inh: -2

What do the screens show for `COCC(=O)N(Cc1cc2ccc(C)c(C)c2n2nnnc12)C1CCCC1`?
CRFBP-R2 agonist: 0; RTF Ca sens act: 3; CRFR2-BP antag: -12; RTF Ca sens inh: -8

Results for CC(C)OC(=O)CN1C(=O)S/C(=C/c2ccc(N3CCCCC3)o2)C1=O ?
CRFBP-R2 agonist: 7; RTF Ca sens act: 93*; CRFR2-BP antag: -30; RTF Ca sens inh: -55

How did CC(C)Oc1ccc(/C=N/NC(=O)C(CSCc2ccccc2)NC(=O)c2ccc([N+](=O)[O-])cc2)cc1 (stereo not given) do in these assays?
CRFBP-R2 agonist: 104*; RTF Ca sens act: 0; CRFR2-BP antag: -46; RTF Ca sens inh: 2

Results for O=C(CCCc1ccccc1)Nc1nncs1 ?
CRFBP-R2 agonist: -1; RTF Ca sens act: 0; CRFR2-BP antag: 64*; RTF Ca sens inh: 5

How did Cc1nnc(NC(=O)CCn2c(=O)oc3ccccc32)s1 do in these assays?
CRFBP-R2 agonist: 1; RTF Ca sens act: 2; CRFR2-BP antag: -1; RTF Ca sens inh: -5

Results for Nc1ccc(C(=O)N/N=C/c2cccc(Oc3ccccc3)c2)cc1 ?
CRFBP-R2 agonist: 0; RTF Ca sens act: 5; CRFR2-BP antag: 0; RTF Ca sens inh: -8

How did CN(C)c1nc(NCc2ccccc2)nc(SCC(=O)Nc2ccccc2)n1 do in these assays?
CRFBP-R2 agonist: 0; RTF Ca sens act: 1; CRFR2-BP antag: -3; RTF Ca sens inh: -2

Results for Cc1cccc(S(=O)(=O)c2c(N)n(Cc3ccco3)c3nc4ccccc4nc23)c1 ?
CRFBP-R2 agonist: 97*; RTF Ca sens act: 14; CRFR2-BP antag: -93; RTF Ca sens inh: -26

Results for O=S(=O)(O)c1cc(O)c2c(O)c(N=Nc3cc(Cl)ccc3O)c(S(=O)(=O)O)cc2c1 ?
CRFBP-R2 agonist: -1; RTF Ca sens act: -11; CRFR2-BP antag: -1; RTF Ca sens inh: 27*

How did Cn1c(SCC(=O)N/N=C/c2cc([N+](=O)[O-])ccc2O)nnc1-c1ccccc1 do in these assays?
CRFBP-R2 agonist: 62*; RTF Ca sens act: -1; CRFR2-BP antag: -43; RTF Ca sens inh: -7

How did NC1=NC(=Nc2cccc(S(=O)(=O)N3CCOCC3)c2)c2ccccc21 do in these assays?
CRFBP-R2 agonist: 0; RTF Ca sens act: -2; CRFR2-BP antag: 0; RTF Ca sens inh: -10

How did CC(=O)Nc1ccc2c(c1)C(C)(C)C(C)N2C (stereo not given) do in these assays?
CRFBP-R2 agonist: 28; CRFR2-BP antag: 21

How did CN(C)c1ccc(/C=C(/C#N)C(=O)NCc2ccccc2)o1 do in these assays?
CRFBP-R2 agonist: 108*; RTF Ca sens act: 69*; CRFR2-BP antag: -99; RTF Ca sens inh: -98

Results for O=S(=O)(NC(=NCCc1ccc(Cl)cc1)c1ccccc1Cl)c1cccs1 ?
CRFBP-R2 agonist: 0; RTF Ca sens act: -1; CRFR2-BP antag: -7; RTF Ca sens inh: 2

Results for CC(C)(CNC(=O)c1ccc(Br)o1)CNC(=O)c1ccc(Br)o1 ?
CRFBP-R2 agonist: -1; RTF Ca sens act: 1; CRFR2-BP antag: 76*; RTF Ca sens inh: 9

How did N=C(N)SCc1nc2ccccc2c(=O)n1-c1ccccc1Cl do in these assays?
CRFBP-R2 agonist: -2; RTF Ca sens act: -1; CRFR2-BP antag: -9; RTF Ca sens inh: -11

Results for O=C(Nc1ccc(F)cc1)Nc1nnc(-c2ccccc2)o1 ?
CRFBP-R2 agonist: -1; RTF Ca sens act: -4; CRFR2-BP antag: 2; RTF Ca sens inh: -2

What do the screens show for `O=C(CSc1ncc(-c2ccc(F)cc2)n1Cc1ccco1)Nc1nccs1`?
CRFBP-R2 agonist: -1; RTF Ca sens act: 0; CRFR2-BP antag: -20; RTF Ca sens inh: -3

What do the screens show for `COc1cccc(NC(=S)NC(=O)Cc2ccc(Cl)cc2)c1`?
CRFBP-R2 agonist: 68*; RTF Ca sens act: -2; CRFR2-BP antag: -29; RTF Ca sens inh: -1
